Source: PubChem BioAssay (EPA / NIEHS)
Inconclusive results are not listed. Activity calls are given as the source filed them. How the source made its calls: active means hit-call score of the fitted dose curve at least 0.9, where 1 is the maximum; inconclusive means response in the unintended direction; inactive means score below 0.9.

biological target: human Peroxisome Proliferator-activated Receptor delta (PPARd), PPARD (gene 5467) (UniProt Q03181); experiment: ATG_PPARd_TRANS: Attagene TRANS-FACTORIAL HepG2 Assay for human Peroxisome Proliferator-activated Receptor delta (PPARd) (AID 2283002)
In short: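 HepG2 cells transiently transfected with GAL4-UAS multiplexed reporter units driven by exogenous chimeric NR-GAL4 proteins; 24 h compound exposure. Reporter mRNA measured by RT-PCR, 6-FAM primer extension, HpaI digestion and capillary electrophoresis; gain of signal fitted relative to DMSO.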

human Peroxisome Proliferator-activated Receptor delta (PPARd), PPARD (gene 5467), sequence (Q03181 whole entry, looked up, the tested form may be a part): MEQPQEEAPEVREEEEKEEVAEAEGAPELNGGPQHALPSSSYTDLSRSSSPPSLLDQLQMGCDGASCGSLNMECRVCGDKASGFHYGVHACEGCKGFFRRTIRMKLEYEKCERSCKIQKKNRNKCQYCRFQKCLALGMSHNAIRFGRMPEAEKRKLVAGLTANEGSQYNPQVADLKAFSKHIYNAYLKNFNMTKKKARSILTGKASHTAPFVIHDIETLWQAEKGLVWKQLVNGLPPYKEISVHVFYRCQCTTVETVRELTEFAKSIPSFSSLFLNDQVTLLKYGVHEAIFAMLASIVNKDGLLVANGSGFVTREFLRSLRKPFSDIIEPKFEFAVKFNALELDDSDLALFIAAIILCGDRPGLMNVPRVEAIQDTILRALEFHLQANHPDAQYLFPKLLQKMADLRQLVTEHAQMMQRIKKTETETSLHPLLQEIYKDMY

outcome, inactive:
C=CCCCCCCCCCC
CCCCSCCCC
Nc1ccccc1[N+](=O)[O-]
CCCC(C)=O
Cc1ccc2c(c1)C(=O)OC2=O
CCc1ccc(O)c(OC)c1
N[C@@H](Cc1cc(I)c(Oc2cc(I)c(O)c(I)c2)c(I)c1)C(=O)O
COc1ccc(N=Nc2cc(C)c(N=Nc3ccc(S(=O)(=O)O)cc3)cc2OC)cc1
Cc1c(C2(c3cc(Br)c(O)c(Br)c3C)OS(=O)(=O)c3ccccc32)cc(Br)c(O)c1Br
CCCCCCOCCOCCO
CC(C)(C)C1=CC(=O)C(C(C)(C)C)=CC1=O
COCCc1ccc(OCC(O)CNC(C)C)cc1 (stereo not drawn)
C1CCOC1
O=C(c1ccccc1)C(O)c1ccccc1 (stereo not drawn)
COC(C)(C)CCCC(C)CC=O (stereo not drawn)
CCCCOCC
O=C1NC2NC(=O)NC2N1 (stereo not drawn)
C=CCCC(=O)/C=C/C1C(C)=CCCC1(C)C (stereo not drawn)
COc1ccc(N)c([N+](=O)[O-])c1
CC1C2CC(CC2C2CCCC(O)C2)C1(C)C (stereo not drawn)
O=Cc1ccccc1S(=O)(=O)O
CCc1ncc(C)[nH]1
ClC(c1ccccc1)(c1ccccc1)c1ccccc1
O=c1[nH]c(=O)c2cn[nH]c2[nH]1
CC(C)C(OC(=O)c1ccccc1)C(C)(C)COC(=O)c1ccccc1 (stereo not drawn)
CC(C)(C)OC(=O)c1ccc(O)cc1
CCCCCc1ccco1
C=C1C[C@]23C[C@@]1(O)CC[C@H]2[C@@]12C=C[C@H](O)[C@@](C)(C(=O)O1)[C@H]2[C@@H]3C(=O)O
